Reference: PubChem BioAssay (Tox21)
Where “and” joins values, the source holds several entries; their conditions need not be identical. Equal entries are not always repeated. Records with an inconclusive call do not appear. Where a call stands in place of a potency, no number is given. Some compounds were tested as several samples or in several runs, with calls that do not always agree. Calls of active or inactive are those of the source. The call rests on the fitted dose curve; in most records, active means well fitted cell-killing curve with a large enough effect in the repeat runs; inconclusive means weak or mixed curves, or effect the other way; inactive means no such curve, though single readings can be large or run the other way.
Potency means the concentration at half of the fitted maximal effect.

Experiment: qHTS assay to identify small molecule agonists of the vitamin D receptor (VDR) signaling pathway - cell viability counter screen (AID 743224); further: nearly all actives have a fitted effect of over 50% in size
Settings: VDR-bla HEK293T viability, CellTiter-Glo luminescence, 16 h; series mostly up to 62.6 µM; activity change, negative = cytotoxicity: at the top concentration
Excerpt: U.S. Tox21 Program National Center for Advancing Translational Sciences [NCATS] NIH Chemical Genomics Center [NCGC] U.S. Environmental Protection Agency [EPA] National Institutes of Environmental Health Sciences [NIEHS] National Toxicology Program [NTP] U.S. Food and Drug Administration [FDA] Tox21 Assay Overview: The vitamin D receptor (VDR), a member of nuclear hormone receptor superfamily, plays a critical role in calcium homeostasis and bone metabolism. It is also involved in cell differentiation and growth, and thrombogenicity. […] The cytotoxicity of the Tox21 compound library against the VDR-bla cell line was tested in parallel by measuring the cell viability using CellTiter-Glo assay (Promega, Madison, WI) in the same wells.
Tox21 Assay Protocol Summary: VDR-bla cells were dispensed at 2,000 cells/6 uL/well into black wall/clear-bottom 1536-well plates using a Multidrop Combi (Thermo Fisher Scientific, Waltham, MA) dispenser. After the assay plates were incubated at a 37C and 5% CO2 for 4 h, 23 nL of compounds dissolved in DMSO, positive controls or DMSO only was transferred to the assay plate by a Pintool station (Kalypsys, San Diego, CA). The plates were incubated at 37C and 5% CO2 for 16 h. After 1 uL of LiveBLAzerTM B/G FRET substrate was added using a Bioraptr Flying Reagent Dispenser (FRD) workstation (Beckman Coulter, Indianapolis, IN, USA), the plates were incubated at room temperature for 2 h, and fluorescence intensity was measured by an Envision plate reader (PerkinElmer, Shelton, CT). For cell viability readout that measures cytotoxicity, 3 ul/well of CellTiter-Glo reagent was added into the assay plates using a FRD. After 30 min incubation at room temperature, the luminescence intensity in the plates was measured using a ViewLux (PerkinElmer) plate reader.
For `N#Cc1ccccn1`, the Potency was “inactive”. With `CC(C)(C)C(=O)CCl` the Potency was “inactive”. For `O=[N+]([O-])c1cc([As](=O)(O)O)ccc1O`, the Potency was “inactive”. For `Cl/C=C/Cl`, the Potency was “inactive”. For `CNc1cnn(-c2cccc(C(F)(F)F)c2)c(=O)c1Cl`, the Potency was “inactive”. For `CN(C)CCC#N`, the Potency was “inactive”. For `OC[C@@H](O)[C@H]1O[C@@H]2O[C@H](C(Cl)(Cl)Cl)O[C@@H]2[C@H]1O`, the “activity change, negative = cytotoxicity” value was 0.755% (inactive). With `C=CC(=O)OCCCCCC(C)C` the “activity change, negative = cytotoxicity” value was 4.57% (inactive). For `OCCCCO`, the Potency was “inactive”. With `Nc1ncc([N+](=O)[O-])s1` the Potency was “inactive”. With `CC(C)c1cccc(C(C)C)c1O` the Potency was “inactive”. In the case of `COC(=O)Nc1cccc(OC(=O)Nc2cccc(C)c2)c1`, the Potency was “inactive”. With `CCSC(=O)N1CCCCCC1` the Potency was “inactive”. With `OCC(O)CCl` (stereo not given) the Potency was “inactive”. With `CCCOC(=O)c1ccccc1C(=O)OCCC` the “activity change, negative = cytotoxicity” value was 2.07% [at 81.1 µM] (inactive). For `Cc1ccc(N=C=O)cc1N=C=O`, the Potency was “inactive”. With `COc1cc(-c2ccc(N)c(OC)c2)ccc1N` the Potency was “inactive”. With `ClC(Cl)c1ccccc1` the Potency was “inactive”. In the case of `CCCCCCCCCCCCCCCCCC(=O)O`, the Potency was “inactive”. With `Clc1cnc(Oc2ccc(Oc3ncc(Cl)cc3Cl)cc2)c(Cl)c1` the Potency was “inactive”. For `COP(=S)(OC)Oc1ccc(SC)c(C)c1`, the Potency was “inactive”. With `CSc1nnc(C(C)(C)C)c(=O)n1N` the Potency was “inactive”. With `O=C(O)CCCc1ccc(N(CCCl)CCCl)cc1` the Potency was “inactive”. For `CCCCC(CC)C(=O)Cl` (stereo not given), the Potency was “inactive”. With `CCOP(=S)(OCC)Oc1cc(C)nc(C(C)C)n1` the Potency was “inactive and 24.5 µM (active)”. In the case of `C[C@H]1C(=O)O[C@@H]2CCN3CC=C(COC(=O)[C@](C)(O)[C@]1(C)O)[C@H]23`, the Potency was “inactive”. In the case of `O=C(O)C(Br)Br`, the Potency was “inactive”. In the case of `CNC(=O)O/N=C/C(C)(C)S(C)(=O)=O`, the Potency was “inactive”. With `[N-]=[N+]=CC(=O)OC[C@H](N)C(=O)O` the Potency was “inactive”. With `O=P1(NCCCl)OCCCN1CCCl` (stereo not given) the Potency was “inactive”. With `COP(=S)(OC)SCN1C(=O)c2ccccc2C1=O` the Potency was “inactive”. For `COC(C)(C)CCCC(C)C/C=C/C(C)=C/C(=O)OC(C)C` (stereo not given), the Potency was “inactive”. In the case of `Oc1c(Br)cc(Br)cc1Br`, the Potency was “inactive”. For `C=C(C)C(=O)OCC(CC)CCCC` (stereo not given), the Potency was “inactive”. For `C=CC(=O)OCC(CC)CCCC` (stereo not given), the Potency was “inactive”. For `O=C(O)c1cc(Oc2ccc(C(F)(F)F)cc2Cl)ccc1[N+](=O)[O-]`, the Potency was “inactive”. With `Oc1ccc(Cl)cc1` the Potency was “inactive”. In the case of `C=CC#N`, the Potency was “inactive”. With `Cc1cc(Cl)ccc1OC(C)C(=O)O` (stereo not given) the Potency was “inactive”. With `CNC(=O)O/N=C/C(C)(C)SC` the Potency was “inactive”.
